The whole screen tested about 5,500 compounds, of which about 2,000 (36%) were called active. Roughly 18% stayed inconclusive and do not appear here. Cut-off read from the data, not from the text of the source: active = normalized growth mostly below about 0.91 (no sharp cut-off); inconclusive = no clear call, values can overlap the other calls; inactive = mostly above about 0.92. The list shows a part of the results.
Assay: chemical genetic growth profiling, strain panel (AID 1159580);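 note: tested at 20 µM; growth read once vehicle control cultures reached saturation at 30 °C; 1 = growth at the plate median or of vehicle wells; lower values mean less growth of the strain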
Conditions: S. cerevisiae deletion strains, growth OD

Measured: normalized growth

CC1/C(=N\O)C[C@@H]2C[C@H]1C2(C)C (some centres undefined)
inactive: locus YAL013W, strain DEP1, stronger effect = lower value 1.01 | locus YBR021W, strain FUR4, stronger effect = lower value 1.01 | locus YBR229C, strain ROT2, stronger effect = lower value 1.01 | locus YCL029C, strain bik1, stronger effect = lower value 0.994 | locus YDL035C, strain GPR1, stronger effect = lower value 0.993 | locus YDL074C, strain BRE1, stronger effect = lower value 1.04 | locus YDL101C, strain DUN1, stronger effect = lower value 1.02 | locus YDL134C, strain PPH21, stronger effect = lower value 1.01 | locus YDL185W, strain tfp1, stronger effect = lower value 1.02 | locus YDL192W, strain arf1, stronger effect = lower value 1.03 | locus YDR101C, strain arx1, stronger effect = lower value 0.981 | locus YDR162C, strain NBP2, stronger effect = lower value 1.02 | locus YDR318W, strain mcm21, stronger effect = lower value 1.04 | locus YDR388W, stronger effect = lower value 1.02 | locus YDR502C, strain sam2, stronger effect = lower value 1.02 | locus YER110C, stronger effect = lower value 1.01 | locus YER155C, strain BEM2, stronger effect = lower value 1.01 | locus YER167W, strain BCK2, stronger effect = lower value 1.01 | locus YGL078C, strain dbp3, stronger effect = lower value 1.02 | locus YGL086W, strain mad1, stronger effect = lower value 0.999 | locus YGL248W, strain PDE1, stronger effect = lower value 1.03 | locus YGR078C, strain PAC10, stronger effect = lower value 1.03 | locus YGR135W, strain pre9, stronger effect = lower value 1.04 | locus YGR252W, strain gcn5, stronger effect = lower value 1.01 | locus YHR030C, strain SLT2, stronger effect = lower value 1.03 | locus YHR079C, strain IRE1 (second series), stronger effect = lower value 1.03 | locus YHR079C, strain IRE1, stronger effect = lower value 1.04 | locus YHR094C, strain hxt1, stronger effect = lower value 1.01 | locus YHR129C, strain ARP1, stronger effect = lower value 1.01 | locus YHR200W, strain rpn10, stronger effect = lower value 1.03 | locus YIL066C, strain RNR3, stronger effect = lower value 1.01 | locus YIL073C, strain SPO22, stronger effect = lower value 1.05 | locus YIL125W, strain kgd1, stronger effect = lower value 1.02 | locus YIR030C, strain dcg1, stronger effect = lower value 1.02 | locus YJL095W, strain BCK1, stronger effect = lower value 1.04 | locus YJL134W, strain LCB3, stronger effect = lower value 1.02 | locus YJL168C, strain set2, stronger effect = lower value 1.01 | locus YJL187C, strain SWE1 (second series), stronger effect = lower value 1.03 | locus YJR043C, strain POL32, stronger effect = lower value 0.994 | locus YJR066W, strain TOR1, stronger effect = lower value 0.95 | locus YJR075W, strain HOC1, stronger effect = lower value 1.03 | locus YKL009W, strain mrt4, stronger effect = lower value 0.995 | locus YKL068W, stronger effect = lower value 1.02 | locus YKL085W, strain MDH1 (second series), stronger effect = lower value 1.02 | locus YKL085W, strain MDH1, stronger effect = lower value 1.02 | locus YKL190W, strain CNB1, stronger effect = lower value 1.01 | locus YKR001C, strain vps1, stronger effect = lower value 1.05 | locus YLR039C, strain RIC1, stronger effect = lower value 1.09 | locus YLR058C, strain SHM2, stronger effect = lower value 1.02 | locus YLR102C, strain apc9, stronger effect = lower value 1.05 | locus YLR113W, strain HOG1, stronger effect = lower value 1.05 | locus YLR262C, strain YPT6, stronger effect = lower value 1.1 | locus YLR268W, strain sec22, stronger effect = lower value 1.02 | locus YLR371W, strain rom2, stronger effect = lower value 1.04 | locus YLR418C, strain cdc73, stronger effect = lower value 1.06 | locus YML016C, strain PPZ1, stronger effect = lower value 1.02 | locus YML032C, strain rad52, stronger effect = lower value 1.02 | locus YML124C, strain tub3, stronger effect = lower value 1.01 | locus YMR078C, strain ctf18, stronger effect = lower value 1.03 | locus YMR223W, strain ubp8, stronger effect = lower value 1.02 | locus YMR307W, strain GAS1, stronger effect = lower value 1.06 | locus YNL067W, strain RPL9B, stronger effect = lower value 1.02 | locus YNL183C, strain NPR1, stronger effect = lower value 0.951 | locus YNL233W, strain BNI4, stronger effect = lower value 1.03 | locus YNL250W, strain rad50, stronger effect = lower value 1.05 | locus YNL271C, strain bni1, stronger effect = lower value 1.02 | locus YNL298W, strain CLA4, stronger effect = lower value 1.02 | locus YNL307C, strain MCK1, stronger effect = lower value 1.01 | locus YNR052C, strain pop2, stronger effect = lower value 1.03 | locus YOL012C, strain htz1 1.25 | locus YOL147C, strain pex11, stronger effect = lower value 1.01 | locus YOR061W, strain CKA2, stronger effect = lower value 1.02 | locus YOR069W, strain VPS5, stronger effect = lower value 1.01 | locus YOR136W, strain idh2, stronger effect = lower value 1 | locus YOR144C, strain elg1, stronger effect = lower value 1.01 | locus YOR184W, strain ser1, stronger effect = lower value 0.926 | locus YOR231W, strain MKK1, stronger effect = lower value 1.02 | locus YOR316C, strain cot1, stronger effect = lower value 1.03 | locus YPL256C, strain CLN2, stronger effect = lower value 1.05 | locus YPR119W, strain clb2, stronger effect = lower value 1.03 | locus YPR141C, strain kar3, stronger effect = lower value 1.02 | locus YPR163C, strain tif3, stronger effect = lower value 1.03 | locus YPR167C, strain met16, stronger effect = lower value 1.03 | strain wtn01, stronger effect = lower value 0.995
